Compound activity as filed in PubChem.
ALDH1A1 block – ALDH1A1 (human) enzyme inhibition; Purified ALDH1A1, NADH fluorescence, propionaldehyde substrate; Potency, µM (titrated, usually from 75.3 µM), actives largely listed as inhibitors; actives 7.3% (n = 220,000); active means well fitted inhibition curve with a large enough effect, not every such curve was filed as active; inconclusive means small, poorly fitted or top-dose-only effect, or another doubt; inactive means no such curve, though single readings can be large or run the other way
Target sequence (P00352 whole entry, looked up): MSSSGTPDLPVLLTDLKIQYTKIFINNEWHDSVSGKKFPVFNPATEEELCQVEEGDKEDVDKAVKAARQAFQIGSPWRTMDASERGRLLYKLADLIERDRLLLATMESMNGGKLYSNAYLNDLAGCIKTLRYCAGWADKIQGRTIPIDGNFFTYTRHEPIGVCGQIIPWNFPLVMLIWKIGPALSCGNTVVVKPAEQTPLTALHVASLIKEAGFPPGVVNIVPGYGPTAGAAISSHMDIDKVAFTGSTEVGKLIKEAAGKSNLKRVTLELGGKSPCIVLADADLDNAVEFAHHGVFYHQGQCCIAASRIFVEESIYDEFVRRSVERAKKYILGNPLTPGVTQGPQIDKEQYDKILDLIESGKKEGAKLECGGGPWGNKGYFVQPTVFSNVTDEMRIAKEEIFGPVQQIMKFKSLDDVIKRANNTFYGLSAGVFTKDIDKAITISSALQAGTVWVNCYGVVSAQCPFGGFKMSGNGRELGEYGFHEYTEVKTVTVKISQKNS
HTT aggregate – reduces HttQ103-GFP aggregates in PC12 cells | PC12 HttQ103-GFP aggregates, Acumen cytometry, 40 h | Potency, µM (titrated, usually from 46.1 µM), hits mostly inhibitors | actives 1.1% (n = 220,000); further: nearly all actives have a fitted effect of over 60% in size
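Compounds (qHTS titration) were added to PC12 cells expressing an ecdysone-driven HTT exon 1 Q103–GFP fusion after induction with 100 nM tebufenozide. Aggregate formation was measured as GFP objects in cell lysates.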
HTT cytoprotect – cytoprotection in Huntington HTT-Q103 PC12 cell model; PC12 HTT-Q103 induced, cytoprotection, ATP luminescence, 40 h; Potency, µM (series often up to 56.4 µM), usual class: activators; actives 0.14% (n = 230,000); AID 1471; further: nearly all actives have a fitted effect of over 45% in size
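Huntington model: PC12 line, ecdysone-inducible HTTQ103 exon1–GFP, tebufenozide 100 nM. Test articles in a dose series. Endpoint luminescence from cellular ATP.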
IMPase inh – membrane-permeable compound that blocks inositol monophosphatase; CHO-M1 cells, IP1 accumulation, HTRF TR-FRET ratio; inhibition (IP1 accumulation), % at 46.1 µM; 120,000 tested, under 10 active; active means well fitted curve in the direction sought with a large enough effect in the signal ratio, not every such curve was filed as active; inconclusive means small, poorly fitted or top-dose-only effect, or a change in a side signal; inactive means no such curve, though single readings can be large or run the other way; the % refers to the signal ratio;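 further: cells stimulated with carbachol in lithium chloride buffer; higher means more IMPase inhibition seen as more IP1 and lower FRET ratio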
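CHO-M1 cells (CHO stably expressing M1 receptor), compound up to 46 uM final, stimulated with carbachol (50 uM as added) in buffer with 50mM LiCl, pH 7.4, 30 min at 37C. Cytosolic IP1 read by TR-FRET; AC50 from Hill fits.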
IMPase Li cell – cell-permeable IMPase inhibitors with lithium potentiation; CHO-M1 cells, IP1 TR-FRET (IP-One), carbachol + lithium; Potency, µM (doses to about 59.4 µM), most hits filed as inhibitors; actives 0.35% (n = 210,000); AID 1457;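 further: IP1 builds up when IMPase is blocked and the TR-FRET signal falls; nearly all actives have a fitted effect of over 50% in size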
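CHO-M1, 2000 cells/well, 16–30 h culture; cpd + low Li+, 30 min 37C; lysis with d2-IP1/Eu-anti-IP1 Ab, 10 min RT; TR-FRET 665/620 ratio and 620 channel; AC50 via Hill.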
HPGD block – blocks human HPGD enzyme activity; P15428; purified HPGD, NADH fluorescence kinetic, PGE2 substrate; Potency, µM, actives largely listed as inhibitors; actives 4.3% (n = 150,000); AID 894; active means well fitted inhibition curve with a large enough effect, not every such curve was filed as active; inconclusive means small, poorly fitted or top-dose-only effect, or another doubt; inactive means no such curve, though single readings can be large or run the other way
Target sequence (P15428 whole entry, looked up): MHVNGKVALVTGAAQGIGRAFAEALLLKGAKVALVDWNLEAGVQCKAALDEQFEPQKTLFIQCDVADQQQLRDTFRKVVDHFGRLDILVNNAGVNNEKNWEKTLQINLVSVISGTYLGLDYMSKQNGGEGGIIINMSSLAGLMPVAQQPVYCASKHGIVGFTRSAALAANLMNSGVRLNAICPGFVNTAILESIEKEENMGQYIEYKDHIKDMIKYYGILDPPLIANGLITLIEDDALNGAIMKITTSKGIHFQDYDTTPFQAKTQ
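20 nM HPGD preincubated 15 min at room temperature with compound in 50 mM Tris-HCl pH 8, 0.01% Tween 20. Started with 1 mM NAD+ and 30 uM prostaglandin E2; NADH fluorescence (360/450 nm) read 5 times over 30-s intervals, last minus first.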
Hits are given with their value; - = inactive; ? = inconclusive; . = not tested or not shown; [ ] = remark or other dose. Most compounds without a hit are left out; they make up all but 9.4% or so of the library. Unless noted, the call rests on the fitted dose curve; in most records, active means well fitted curve in the direction sought with a large enough effect; inconclusive means small, poorly fitted or top-dose-only effect, or another doubt; inactive means no such curve, though single readings can be large; an effect the other way counts as inactive or inconclusive.

SMILES	ALDH1A1 block	HTT aggregate	HTT cytoprotect	IMPase inh	IMPase Li cell	HPGD block
CCCC/C(C)=N/NC(=O)c1cn(-c2ccccc2)nc1-c1ccccc1	0.56µM	-	-[10 µM]	?	-	-
COc1ccccc1NC(=O)c1sc2nc(C)c(C(=O)Nc3ccc(C)cc3C)c(-c3ccc(C)o3)c2c1N	.	.	.	-	.	.
Cc1ccc(C(=O)NC(=S)Nc2ccc3c(c2)OCCO3)c(C)c1	?	-	-	-	-	-
Cn1c(=O)c(C(=O)CCl)c(N)n(CC2CC2)c1=O	20µM	-	.	.	-	-
COc1cccc([C@@H]2Oc3ccc(OC)cc3C(=O)[C@H]2OC(=O)NCCc2ccc(OC)c(OC)c2)c1	-	.	-	.	-	-
Cc1cccc(N2C(N)=NC(N)=NC23CCCCC3)c1	-	-	-	-	-	-
COC(=O)c1cc(C(=O)OC)cc(N2C(=O)CC(NNC(=O)c3ccccc3Br)C2=O)c1 (centres undefined)	-	-	-	-	-	-
CCCCCCCCCCCCCCCCCCOC[C@@H](O)COP(=O)([O-])OCC[N+](C)(C)C	-	.	?	.	-	-
Cc1cc(NC(=O)CSc2nnc(-c3ccoc3C)n2N)no1	-	-	-	-	-	-
O=c1[nH]n(CC2COC3(CCCCC3)O2)c(=O)c2ccccc12 (centres undefined)	12.6µM	-	-	-	-	-
CCN(CC)c1ccc(N=Cc2ccccc2[N+](=O)[O-])cc1	2µM	-	.	.	-	-
COc1ccc(/C=C/C2=CC(C)(C)NC(=S)N2)cc1	5.6µM	-	-	.	-	.
CN(C)c1ccc(/C=N/NC(=O)c2ccc3nc[nH]c3c2)cc1	17.8µM	-[9.22 µM]	-[10 µM]	.	.	.
CC12CC[C@@H]3c4ccc(OP(=O)(O)O)cc4CCC3C1CCC2=O (some centres undefined)	-[13.5 µM]	.	-[10 µM]	.	-	-
CCOC(=O)c1ccc(COC(=O)c2ccc3c(c2)-c2ccccc2C3=O)cc1	-	-	-	-	-	-
COc1ccc(OCCSc2nnc(Cc3cccc4ccccc34)n2N)cc1	?	-	-[10 µM]	.	-	22.4µM
CC(O)[C@@H](O)[C@H]1CNc2nc(N)[nH]c(=O)c2N1 (some centres undefined)	?	.	.	.	-	?
Cc1ccc(CCN2CC(C(=O)NCc3ccco3)CC2=O)cc1 (centres undefined)	28µM	-	-	-	-	-
COc1cc(C(=O)N(Cc2ccco2)Cc2cc3ccccc3[nH]c2=O)cc(OC)c1OC	22µM	-	-	-	-	-
CCCCc1nc2c(c3c1C[C@H](C)OC3)CN(S(=O)(=O)c1ccc(Cl)c3nonc13)CC2	?	.	-[10 µM]	.	-	-
Cn1cccc1C(=O)N1CCC2(CCCN(c3cccc(-c4ccccc4)c3)C2)CC1	-	.	-	.	-	-
COc1cccc(N2CCN(C(=O)C3CCN(S(=O)(=O)c4c(C)noc4C)CC3)CC2)c1	.	.	.	-	.	.
N#C/C(=N\Nc1ccc(F)cc1)C(=N)N1CCCCC1	28.2µM	-	-	-	-	-
CCOc1ccc(CNc2ccc(N3CCCC3)cc2)cc1	7.9µM	-	-[0.074 µM]	-	-	-
O=C(Nc1ccc(F)cc1)N1CCC(c2nc3c(nnn3Cc3cccc(Cl)c3)c(=O)[nH]2)CC1	-	-	-[10 µM]	-	-	8.91µM
SMILES	ALDH1A1 block	HTT aggregate	HTT cytoprotect	IMPase inh	IMPase Li cell	HPGD block
CCOC(=O)C1CCCN(C(=O)c2ccc3c(c2)N(Cc2ccccc2)C(=O)c2ccccc2S3=O)C1 (centres undefined)	20µM	-	-	.	-	.
Cc1c(C(=O)OCC(=O)N2CC(C)OC(C)C2)oc2ccc(Br)cc12 (centres undefined)	0.18µM	-	-[10 µM]	-	?	?
CC(CO)(CO)N=Cc1cc(I)cc(I)c1O	-[13.5 µM]	.	-[10 µM]	.	-	-
O=c1cc(-c2ccccc2Cl)oc2ccc([N+](=O)[O-])c(O)c12	-	?	?	.	-	11.2µM
Cc1ccc(-c2cc(-c3n[nH]c(=S)o3)c3ccccc3n2)cc1	?	-	-[10 µM]	.	-	?
CSc1nc(Oc2ccc3ccccc3c2)c2ccccc2n1	?	10µM	-[10 µM]	-[1.84 µM]	-	?
CC[C@@H]1/C=C(\C)C[C@H](C)C[C@H](OC)[C@H]2O[C@@](O)(C(=O)C(=O)N3CCCC[C@H]3C(=O)O[C@H](/C(C)=C/[C@@H]3CC[C@@H](O)[C@H](OC)C3)[C@H](C)[C@@H](O)CC1=O)[C@H](C)C[C@@H]2OC	-	.	-	.	-	.
COc1ccc(Cl)cc1-c1ccc(C(=O)O)o1	?	.	-	.	-	?
COc1ccc2nc(NNC(=O)COc3ccccc3)sc2c1	20µM	-	-	.	-	.
CCN(CC)C(=O)Cn1cc(C(=O)C2CC2)c2ccccc21	-	-[9.22 µM]	-[10 µM]	.	-	.
CCOC(=O)C(CCc1ccccc1)NC(C)C(=O)N1C(C(=O)O)CC2CCCC21 (centres undefined)	-	.	.	.	-	-
CSc1nc(-c2ccco2)nn1S(=O)(=O)c1ccc(C)cc1	?	-	-[10 µM]	-	-	?
N#C/C(=C(\O)C(=O)O)c1ccc(-c2cccc3ccccc23)cc1	-[13.5 µM]	.	-[10 µM]	.	-	-
COc1ccc(N/C(=N/c2nc(C)cc(C)n2)NC(=O)c2ccccc2)cc1	.	-[9.22 µM]	-[10 µM]	.	.	.
N#Cc1ccc(CN2CCCC3(CCN(S(=O)(=O)c4ccccc4)CC3)C2)cc1	?	.	-	.	-	-
CCOC(=O)N1CCN(c2ccc(C(=O)c3ccccc3)cc2F)CC1	?	-	-	-	-	28.2µM
CCOC(=O)CCN1C(=O)[C@H]2[C@H]3[C@H](O)[C@H](O)C/C(=N/O[C@@H]4O[C@@H](COC(C)=O)[C@@H](OC(C)=O)[C@@H](OC(C)=O)[C@H]4OC(C)=O)[C@H]3CC[C@@H]2C1=O	-[13.5 µM]	.	-[10 µM]	.	.	.
CC1CC1C(=O)Nc1nc(-c2ccccn2)cs1 (centres undefined)	10µM	-	-	-	-	14µM
CCOC(=O)C(=O)/C(=C\N(C)C)c1onc(-c2ccccc2Cl)c1C(=O)OC	?	-	-[10 µM]	-[1.84 µM]	-	14µM
Cc1cc(C)c(S(=O)(=O)Nc2ccc(O)cc2)cc1C	14µM	-	-	-	-	-
Cn1c(=O)c(CCc2ccccc2)nc2cnc(N3CCOCC3)nc21	?	.	?	.	-	.
COc1ccc(NC(=O)/C(C#N)=C\c2cc(C)n(-c3ccc(Oc4ccc([N+](=O)[O-])cn4)cc3)c2C)cc1	-	-	-	-	-	28.2µM
Cc1ccc(S(=O)(=O)Nc2cc(NC(=O)CN3CCOCC3)ccc2Cl)cc1	17.8µM	-	-	-	-	-
O=C(c1ccccc1)[C@H](Nc1ccc2ccccc2c1)c1ccccc1	-[13.5 µM]	.	-[10 µM]	.	-	-
